Source: PubChem BioAssay
Nrf2 activator = qHTS of Nrf2 Activators; AREc32 ARE-luciferase reporter (MCF7-derived line), luminescence, 24 h; 0.31% of 410,000 active; Potency, µM (titrated, usually from 46.1 µM), for the others: at the highest dose activation, actives largely listed as activators; note: potency is the fitted concentration of half-maximal effect; % of control where 0% means no effect; nearly all actives have a fitted effect of over 65% in size
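AREc32 cells carrying an ARE-driven firefly luciferase reporter were seeded at 1000 cells/well in OPTI-MEM with 5% FBS, then exposed to compound for 24 hr at 37 deg C. Luminescence was read with Steady-Glo after 30 min at RT.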
LDHA inh = qHTS assay for inhibitors of human lactate dehydrogenase; L-lactate dehydrogenase A chain (Homo sapiens), P00338; 0.15% of 480,000 active; AID 1347041, 2019; activity change, % (values are at about 110 or 230 µM); purified LDHA, NADH/diaphorase-resazurin fluorescence; active compounds read low; in the data active = activity change below about -30%; inconclusive = mostly about -25% to -30%;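 note: plate controls were DMSO wells for no effect and wells without enzyme for full effect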
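LDH5 2 nM; NADH 0.06 mM, pyruvate 0.2 mM; 200 mM Tris pH 7.4, EDTA, Tween-20; 5 min RT. Detection: diaphorase 0.133 mg/mL + resazurin 37 µM, fluorescence ex540/em590 at 0 and 20 min; normalized to enzyme-free and DMSO wells.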
ALOX12 inh = Primary qHTS assay for inhibitors of human arachidonate 12S-lipoxygenase (ALOX12): Round 2; Polyunsaturated fatty acid lipoxygenase ALOX12 (Homo sapiens), P18054; purified 12hLO, xylenol orange hydroperoxide absorbance; Potency, µM (titrated, usually from 108 µM), for the others: at the highest dose activity change, negative = inhibition, usual class: inhibitors; 1.1% of 580,000 active; note: potency is the fitted concentration of half-maximal effect; % is set by controls: 0 for no effect and ±100 for the full control effect
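Purified human 12hLO (150 nM final) in 25 mM Hepes, 0.01% Triton X-100, pH 7.0 was preincubated 15 min at room temperature with compound. Then 40 uM arachidonic acid was added, 30 min. Hydroperoxide was read by Fe-XO absorbance ratio 573/405 nm.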
Nrf2 inh = Nrf2 qHTS screen for inhibitors; AID 504444, 2011; A549 ARE-Fluc reporter, luciferase luminescence, 18-24 h; 2.1% of 360,000 active; Potency, µM (doses to about 46 µM), without a hit: at the top dose activity change, negative = inhibition, hits mostly inhibitors; note: potency is the fitted concentration of half-maximal effect; % is set by controls: 0 for no effect and ±100 for the full control effect; nearly all actives have a fitted effect of over 60% in size
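Concentration-response testing used A549 ARE_Fluc cells at 5000 cells/well. Following an 18-24 h compound incubation, viability was read by fluorescence (Ex 405/Em 525) and luciferase output by luminescence.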
A549 tox = Nrf2 qHTS screen for inhibitors: counterscreen for cytotoxicity; AID 504648, 2011; A549 ARE-Fluc cells, CellTiter-Fluor viability, 18-24 h; Potency, µM (series often up to 46 µM), inactives show at the top dose activity change, negative = cytotoxicity, usual class: inhibitors; 0.16% of 390,000 active; note: potency is the fitted concentration of half-maximal effect; % is set by controls: 0 for no effect and ±100 for the full control effect
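Cytotoxicity counterscreen: CellTiter-Fluor fluorescence was measured in A549 ARE_Fluc cells after 18-24 h of compound exposure in a concentration series. The subsequent BugLite luminescent read reports ARE-luciferase activity.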
mIDH1 inhibitor = qHTS for Inhibitors of mutant isocitrate dehydrogenase 1 (IDH1): qHTS; Potency, µM (doses to about 76.6 µM), for inactives: at the highest dose activity change, negative = inhibition, actives largely listed as inhibitors; Isocitrate dehydrogenase [NADP] cytoplasmic (Homo sapiens), O75874; 0.093% of 390,000 active; AID 602179, 2012; IDH1-R132H enzyme, NADPH consumption, diaphorase/resazurin fluorescence; note: potency is the fitted concentration of half-maximal effect; % is set by controls: 0 for no effect and ±100 for the full control effect; nearly all actives have a fitted effect of over 65% in size
Target sequence (O75874 whole entry R132H, stated change not applied): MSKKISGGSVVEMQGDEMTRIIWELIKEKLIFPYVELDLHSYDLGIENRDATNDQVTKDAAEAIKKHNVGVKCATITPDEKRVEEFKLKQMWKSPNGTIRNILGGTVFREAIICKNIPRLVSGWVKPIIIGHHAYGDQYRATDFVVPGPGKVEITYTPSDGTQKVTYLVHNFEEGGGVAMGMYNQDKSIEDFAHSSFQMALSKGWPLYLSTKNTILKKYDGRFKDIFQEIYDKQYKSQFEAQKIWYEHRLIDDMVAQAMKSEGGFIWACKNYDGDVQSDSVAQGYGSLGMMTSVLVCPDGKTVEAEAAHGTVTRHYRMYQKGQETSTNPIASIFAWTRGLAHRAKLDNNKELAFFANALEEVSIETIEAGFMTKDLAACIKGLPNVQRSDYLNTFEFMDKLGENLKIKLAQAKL
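IDH1-R132H (0.5 ug/mL dispensed) in pH 7.5 Tris buffer was preincubated 30 min with compound, then given a substrate mix of 0.016 mM NADPH and 2 mM alpha-KG for 80 min at room temperature; remaining NADPH was read by diaphorase/resazurin fluorescence.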
Numbers without * were called inactive; ! = not active in a repeat; [ ] = remark or other dose. In the library only some 2.7% were active in any assay of this set; here they are far more common. Unless noted, calls come from the whole dose curve; as a rule, active = well fitted curve in the direction sought with a large enough effect; inconclusive = small, poorly fitted or top-dose-only effect, or another doubt; inactive = no such curve, though single readings can be large; an effect the other way counts as inactive or inconclusive.

Results for CC(C)C(C(=O)NC(C)C1CC2CCC1C2)c1ccc(Cl)cc1 (centres undefined) ?
LDHA inh: 2; ALOX12 inh: -14%

Results for COc1cc(C2C(C#N)=C(N)OC3=C2C(=O)CC(C)(C)C3)cc(OC)c1OC(=O)N1CCOCC1 (centres undefined) ?
LDHA inh: 2; ALOX12 inh: -1%

Results for CC(=O)c1ccc(OCc2cccc3ccccc23)cc1 ?
LDHA inh: 10; ALOX12 inh: -9%

Results for Cc1cc(=O)oc2cc(OCC(=O)NCc3ccccc3)ccc12 ?
LDHA inh: -11; ALOX12 inh: inconclusive

How did CN(C)c1ccc(C(C[N+](=O)[O-])c2c(N)n(C)c(=O)n(C)c2=O)c(F)c1C#N (centres undefined) do in these assays?
Nrf2 activator: inconclusive; LDHA inh: -3; Nrf2 inh: inconclusive; A549 tox: -18%; mIDH1 inhibitor: 9%

Results for COc1ccc(NCc2cc3ccc(OC)cc3n(CC(=O)Nc3cc(Cl)ccc3C)c2=O)cc1 ?
Nrf2 activator: 0%; LDHA inh: 2; ALOX12 inh: -14%; Nrf2 inh: 9%; A549 tox: 1%; mIDH1 inhibitor: -3%

How did Cc1nn2c(c1-c1cccnc1N1CCOCC1)N(CCc1ccccc1)CCC2 do in these assays?
ALOX12 inh: 20µM*

What do the screens show for `CN(C)CCCNc1cc(O)c2ncccc2c1`?
Nrf2 activator: -4%; LDHA inh: 0; ALOX12 inh: -23%; Nrf2 inh: 5.2µM*; A549 tox: 10µM*

How did Cc1cccc(NC(=O)CSc2nc3ccc(N4C(=O)c5ccccc5C4=O)cc3s2)c1C do in these assays?
Nrf2 activator: 0%; LDHA inh: 2; ALOX12 inh: -19%; Nrf2 inh: 21µM*; A549 tox: inconclusive; mIDH1 inhibitor: 0%

Results for Cc1nn(-c2ccccc2)c(=O)c2ccccc12 ?
Nrf2 activator: 5%; LDHA inh: -5; ALOX12 inh: 2%; Nrf2 inh: 4%; A549 tox: -1%; mIDH1 inhibitor: -3%

Results for CC1CCCC/C1=N\NC(=O)CCC(=O)Nc1ccc(Br)cc1 (centres undefined) ?
LDHA inh: -2; ALOX12 inh: 45%

Results for N#Cc1c(SCC(=O)NCc2ccccc2)nc2c(c1C(F)(F)F)CCCC2 ?
LDHA inh: -2; ALOX12 inh: -18%

How did O=C(/C=C/c1ccc(F)cc1)c1cc2ccccc2oc1=O do in these assays?
LDHA inh: 0; ALOX12 inh: inconclusive

Results for CC(C)CNC(=O)NC(=O)COC(=O)c1cc(-c2ccco2)nc2ccccc12 ?
LDHA inh: 4; ALOX12 inh: inconclusive

Results for Brc1ccc(C2=Nn3c(nnc3-c3ccc4c(c3)OCO4)SC2)cc1 ?
LDHA inh: -5; ALOX12 inh: inconclusive

What do the screens show for `Cc1cccc(C)c1NC(=O)C(c1ccc(C#N)cc1)n1c(=O)c(-c2ccco2)nc2ccccc21` (centres undefined)?
LDHA inh: 0; ALOX12 inh: 11µM*

Results for O=C(Nc1ccc(SC(F)F)cc1)c1ccc2c(=O)n3c(nc2c1)CCC3 ?
Nrf2 activator: 7%; LDHA inh: 1; ALOX12 inh: 213%; Nrf2 inh: 5.8µM*; A549 tox: inconclusive; mIDH1 inhibitor: 1%

How did O=C(NCCc1cc2ccccc2[nH]1)Nc1cccc2ccccc12 do in these assays?
LDHA inh: 0; ALOX12 inh: inconclusive

How did COc1ccc(C(=O)Nc2ccc3oc(-c4ccncc4)nc3c2)cc1 do in these assays?
LDHA inh: 6; ALOX12 inh: -26%

What do the screens show for `CS/C(Nc1cc(Cl)ccc1Cl)=C(/C#N)C(=O)c1ccco1`?
Nrf2 activator: 6%; LDHA inh: -48*; ALOX12 inh: -85%; Nrf2 inh: 0%; A549 tox: -10%; mIDH1 inhibitor: 5%

What do the screens show for `O=C(Nc1ccccc1C(=O)NCCc1ccccc1)c1ccco1`?
Nrf2 activator: 2.8µM*; LDHA inh: 0; ALOX12 inh: 177%; A549 tox: 0%; mIDH1 inhibitor: 3%

What do the screens show for `CNC(=O)C1(N2CCC[C@H]2C(=O)N2CCC[C@@H]2COC)CCCCC1`?
ALOX12 inh: 22µM*

What do the screens show for `O=C(O)c1ccc(C(c2c[nH]c3ccccc23)c2c[nH]c3ccccc23)cc1`?
LDHA inh: 11; ALOX12 inh: inconclusive

What do the screens show for `Cc1ccc(-c2csc3nc[nH]c(=S)c23)cc1`?
Nrf2 activator: 3%; LDHA inh: 4; ALOX12 inh: 35µM*; Nrf2 inh: inconclusive; A549 tox: -7%; mIDH1 inhibitor: 2%

Results for COc1ccc(NC(=O)Nc2cc(F)ccc2C)cc1 ?
Nrf2 activator: 0%; LDHA inh: -5; ALOX12 inh: inconclusive; Nrf2 inh: 21µM*; A549 tox: -9%; mIDH1 inhibitor: 0%

How did O=C(c1cccc(F)c1)N1CCC2(CC1)NC(=O)N(c1ccccc1Cl)N2 do in these assays?
ALOX12 inh: 1.3µM*

How did CN(C)c1ccc(-c2nnc([C@H]3CCN(C4CCC4)C3)o2)cc1 do in these assays?
ALOX12 inh: 35%[176 µM]

Results for C/C(=N\NC(=O)c1ccn(C)n1)c1ccc(NC(=O)c2cccc(F)c2)cc1 ?
Nrf2 activator: -1%; LDHA inh: -10; ALOX12 inh: 4.5µM*; Nrf2 inh: -22%; A549 tox: -1%; mIDH1 inhibitor: -13%

What do the screens show for `CCc1ccc(N2C(=O)CN(S(C)(=O)=O)CC2(C)C(=O)NCc2ccccc2)cc1` (centres undefined)?
LDHA inh: -7; ALOX12 inh: -4%
